# KB-3-1 tox: kills parental KB-3-1 adenocarcinoma cells; KB-3-1 viability, CellTiter-Glo ATP luminescence, 72 h; Potency, µM (highest dose often 46.1 µM), hits mostly cytotoxic; actives 1.4% (n = 400,000); AID 1347075; also: nearly all actives have a fitted effect of over 60% in size
#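 KB-3-1 cells, DMEM (no phenol red) + 10% FBS; compound by pin transfer, 72 h, 37 °C. Readout: CellTiter-Glo luminescence after 10 min. Data normalized, curve-fitted.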
# HT1080 IDH1KD tx: toxicity to HT-1080 IDH1 knockdown cells (counter line) | HT-1080 IDH1 knockdown viability, ATP luminescence, 48 h | Potency, µM (highest dose often 46.1 µM), for the others: top-dose activity, negative = toxicity, hits mostly cytotoxic | actives 2% (n = 360,000);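 also: 0% = DMSO wells and -100% = cell-free medium wells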
#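 Knockdown cells (IDH1KD HT-1080) received compounds 2 h after plating at 750 cells/well and were kept 48 h at 37 °C in 5% FBS RPMI. A CellTiter-Glo luminescence read gave % activity for curve fitting.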
# DT40 TDP1 no CPT: qHTS for Inhibitors of human tyrosyl-DNA phosphodiesterase 1 (TDP1): qHTS in cells in absence of CPT | AID 686978, 2013 | DT40 Tdp1-/- hTDP1 cells, no CPT, ATP luminescence, 48 h | Potency, µM (highest dose often 46.2 µM), without a hit: top-dose activity change, negative = growth inhibition, actives largely listed as inhibitors | actives 15% (n = 420,000); also: nearly all actives have a fitted effect of over 55% in size
#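 Compound effects on proliferation are scored in DT40 Tdp1-/-;hTDP1 cells in the absence of CPT. ATP levels (CellTiter-Glo luminescence) are recorded after a ≥48 hr, 37 °C incubation.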
# DT40 TDP1 CPT: DT40-hTDP1 cell growth loss with CPT | actives 12% (n = 420,000) | chicken DT40 Tdp1-/-;hTDP1 cells + 20 nM CPT, ATP luminescence, 48 h | AID 686979 | Potency, µM (doses to about 46.2 µM), inactives show top-dose activity change, negative = growth inhibition, actives largely listed as inhibitors; also: nearly all actives have a fitted effect of over 55% in size
#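 Cell growth measured by CellTiter-Glo luminescence after a minimum 48 h, 37 C compound exposure with 20 nM CPT in Tdp1-knockout DT40 cells stably expressing hTDP1, seeded 400/well; qHTS titration format.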
# KB-V1 MDR tox: KB-V1 MDR subline cytotoxicity. AID 1347076. actives 3.4% (n = 400,000). Potency, µM (titrated, usually from 46.1 µM), hits mostly cytotoxic. KB-V1 MDR cells viability, CellTiter-Glo, 72 h; also: nearly all actives have a fitted effect of over 60% in size
#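 Cytotoxicity via CellTiter-Glo luminescence after 72 h compound exposure at 37 degrees C. Cells: drug-selected KB-V1 line, DMEM phenol-red free plus 10% FBS. Compounds tested at multiple concentrations; normalized data fitted to concentration-effect curves.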
# HT1080NT lethal: kills 2HG-producing HT-1080-NT fibrosarcoma cells; actives 1.6% (n = 360,000); HT-1080-NT fibrosarcoma viability, CellTiter-Glo ATP luminescence, 48 h; Potency, µM (titrated, usually from 46.1 µM), inactives show top-dose activity, negative = less viability, most hits filed as cytotoxic; AID 686970;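 also: NT is the 2HG producing partner of a matched IDH1 knockdown line; 0% = DMSO-treated cells and -100% = media-only wells without cells; nearly all actives have a fitted effect of over 55% in size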
#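 Compounds were tested in concentration-response format on HT-1080-NT cells for 48 hours at 37 degrees C. Cell viability came from CellTiter-Glo luminescence; curves were classified by r2, response magnitude and activity.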
# * hit, by the source's call; i = inactive; ? = inconclusive; . = no result given; [ ] = remark or other dose. Most compounds without a hit are left out; they make up all but 19% or so of the library. Calls follow the shape of the dose curve; as a rule, active = well fitted curve in the direction sought with a large enough effect; inconclusive = small, poorly fitted or top-dose-only effect, or another doubt; inactive = no such curve, though single readings can be large; an effect the other way counts as inactive or inconclusive. Unless noted, % is scaled to controls: 0 for no effect and ±100 for the full control effect; potency is read from the fitted curve at half-maximal effect.
SMILES,KB-3-1 tox,HT1080 IDH1KD tx,DT40 TDP1 no CPT,DT40 TDP1 CPT,KB-V1 MDR tox,HT1080NT lethal
O=C(c1cc(-c2ccccc2Cl)nc2ccccc12)N1CCN(c2ccccc2O)CC1,i,13.4%,?,18.4µM*,?,0.5%
CCc1ccc(NC(=S)N2CCN(S(=O)(=O)c3ccccc3)CC2)cc1,i,-5.9%,17.3%,-26.6%,i,-0.2%
CCOC(=O)C1CCC(CN(Cc2c(Cl)cccc2Cl)S(=O)(=O)c2ccc(Cl)cc2)CC1 (stereo unspecified),.,.,20.6µM*,?,.,.
CCCCNC(=S)Nc1ccc2nc(N3CCN(CC)CC3)cc(C)c2c1,i,?,23.1µM*,23.1µM*,i,-26.4%
CN(c1ccccc1)S(=O)(=O)c1cccc(NC(=O)CN2CCCc3ccccc32)c1,i,-14.2%,18.4µM*,?,i,-17.3%
CN(C)/N=C/c1ccc(/C=N/NC(N)=S)o1,i,7.4%,-28.0%,-7.3%,i,4.4%
O=C(Nc1ccc(Cl)c(C(F)(F)F)c1)Nc1nnc(-c2ccncc2)s1,?,.,.,.,i,.
C=C[C@@]1(C)CC(=O)[C@@]2(O)[C@@]3(C)[C@@H](O)CCC(C)(C)[C@@H]3[C@H](O)[C@H](OC(C)=O)[C@@]2(C)O1,.,.,?,3.8%,.,.
COc1ccc(-c2cc(C(=O)N3CCN(c4ccccc4F)CC3)c3ccccc3n2)c(OC)c1,i,-11.3%,18.4µM*,?,?,-8.9%
CCOC(=O)c1sc2nc(CSc3ccccc3)nc(N3CCCN(C)CC3)c2c1C,i,-23.3%,?,25.9µM*,i,-14.5%
COc1cc(O)c(C(C)=O)c(OC)c1,i,-0.8%,?,?,i,0.8%
Cc1nnc(NC(=O)c2cccc(S(=O)(=O)N3CCc4ccccc43)c2)s1,i,-19.3%,-23.1%,4.3%,i,-18.2%
O=C(CSc1nnc(-c2ccccc2)c(-c2ccccc2)n1)Nc1ccc(Br)cn1,i,-19.8%,?,?,i,-20.5%
CCCCn1c(-c2ccc(C(C)(C)C)cc2)nc2cc3[nH]c(=O)c(C(C)C)nc3cc21,i,5.9%,14.6µM*,?,i,1.4%
C=CC(=O)Nc1cc2c(Nc3ccc(F)c(Cl)c3)ncnc2cc1OCCCN1CCOCC1,.,.,4.73µM*,5.31µM*,.,.
CCOC(=O)C1CCCN(c2ncnc3c2nnn3C)C1 (stereo unspecified),i,.,-22.7%,-21.0%,i,.
CCn1c(C)c(C)c2cc(C(=O)NCCCN3CCCC3)ccc21,i,3.4%,12.1%,-14.8%,i,0.3%
CCc1ccc(Nc2n[n+](C)c(-c3ccncc3)s2)cc1,?,-0.5%,25.9µM*,16.4µM*,i,-15.4%
COc1cc(/C=C/c2ccc(O)cc2)cc(OC)c1,i,-1.6%,?,?,i,-1.8%
O=C(c1cccnc1)N1CCN(S(=O)(=O)c2ccc3ccccc3c2)CC1,16.4µM*,-0.1%,?,-23.0%,18.4µM*,-1.3%
CCOc1ccc(CCNC(=O)c2sc3nc4n(c(=O)c3c2C)CCCC4)cc1OCC,i,.,?,?,i,.
Cc1cc(C)c(S(=O)(=O)N2CCCOC2CNC(=O)C(=O)NCCc2c[nH]c3ccccc23)c(C)c1 (stereo unspecified),i,-28.2%,14.6µM*,?,16.4µM*,-1.3%
COCCN1C[C@@H](CO)O[C@@H](n2cnc3c(NC4CC4)ncnc32)C1,i,10.1%,2.1%,-14.2%,i,-4.6%
CCCCN1CC(COCc2ccccc2)Oc2cccc(NCc3ccc(OC)cc3)c2S1(=O)=O (stereo unspecified),i,7.1%,?,?,i,1.6%
NC(=O)c1ccccc1OCC(=O)N1CCC(Cc2ccccc2)CC1,?,-21.2%,9.2µM*,7.31µM*,i,-2.5%
SMILES,KB-3-1 tox,HT1080 IDH1KD tx,DT40 TDP1 no CPT,DT40 TDP1 CPT,KB-V1 MDR tox,HT1080NT lethal
COC(=O)C1CCN(Cc2ccc(OCCCN3CCN(c4ccc([N+](=O)[O-])cc4)CC3)cc2)CC1,i,14.6µM*,10.3µM*,7.31µM*,?,-20.6%
CCOc1ccccc1NC(=O)Cn1c(=O)n(Cc2cccs2)c(=O)c2cccnc21,i,.,-5.7%,2.3%,i,.
O=C1C(Cl)=C(N2CCCC2)C(=O)N1c1ccccc1F,i,-5.3%,9.4%,-13.9%,i,4.3%
CCCOc1ccc(C(=O)NNC(=S)NC(=O)c2cccs2)cc1,?,20.6µM*,18.4µM*,23.1µM*,?,?
COCCNC(=S)N/N=C/c1ccc(OCc2ccc(C(=O)OC)cc2)c(OC)c1,i,-17.1%,23.1µM*,?,?,-4.4%
CSc1cc2c(s1)c1cnn(Cc3cccc(N)c3)c(=O)c1n2C,i,.,.,.,i,.
COc1cc(CNC(=O)c2ccc(Cn3nc(C)c(Cl)c3C)o2)cc(OC)c1,i,?,8.2µM*,?,i,?
CC(=O)NCCNC(=O)c1ccc(Sc2ccccc2)c([N+](=O)[O-])c1,i,-1.9%,-19.0%,-14.2%,i,-3.3%
CCC(=O)N1CCCC(C)(C(=O)Nc2ccc3oc(CC)nc3c2)C1 (stereo unspecified),i,-0.4%,-1.6%,-6.8%,i,14.9%
CCOC(=O)c1cc(S(=O)(=O)Nc2cccc(OC)c2)cn1C,i,-12.2%,?,20.6µM*,i,7.8%
CC(C)OCCCNC(=O)c1cc(-c2cccs2)nc2ccccc12,i,-0.8%,?,16.4µM*,i,-4.7%
Clc1ccc2c(N/N=C/c3ccc(Br)cc3)ccnc2c1,?,?,?,?,i,?
Cc1ccc(Cl)cc1N1CCN(C(=O)c2ccc(CS(=O)Cc3ccc(Cl)cc3)o2)CC1 (stereo unspecified),i,?,?,13µM*,i,-17.0%
COC(=O)N1CCC[C@@]2(CCN(c3ccncc3)C2)C1,.,.,-21.0%,-21.9%,.,.
COc1cccc(Cn2c(=O)c(-c3cn(C)c4ccccc34)nc3cnc(OC)nc32)c1,.,.,-6.7%,0.1%,.,.
O=C(OCC(O)C1OC(c2ccccc2)OC(COC(=O)c2ccccc2)C1O)c1ccccc1 (stereo unspecified),i,-29.5%,?,?,i,?
CCOC(=O)c1[nH]c(C)c(CCC(=O)Nc2cc(Cl)c(OC)cc2OC)c1C,i,.,?,?,?,.
COc1ccc(-n2ncc(C(=O)Nc3ccc4c(c3)OCO4)c2C2CCN(C(=O)OC(C)(C)C)CC2)cc1,?,.,?,?,i,.
CCOC(=O)Cn1nnnc1CN(Cc1cccs1)Cc1cc2cc(C)ccc2[nH]c1=O,i,-1.4%,?,?,i,3.3%
O=C(O)Cn1c(=O)n(Cc2ccccc2)c2ccccc21,i,-6.5%,1.5%,-12.6%,i,-18.8%

# Screening data from PubChem BioAssay.
